ELG1 DNA repair – qHTS screen for small molecules that inhibit ELG1-dependent DNA repair in human embryonic kidney (HEK293T) cells expressing luciferase-tagged ELG1 | HEK293T ELG1-luciferase reporter, luminescence, 16 h; DNA damage induced by 5-fluorouridine | Potency, µM (highest dose often 46.1 µM), inactives show top-dose activity change, negative = inhibition, hits mostly inhibitors | 2.3% of 330,000 active; further: on the % scale 0 is the no-effect control and ±100 the full control effect; nearly all actives have a fitted effect of over 55% in size
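DMSO vehicle served as the neutral condition. Each well held 2,000 cells given 5-fluorouridine plus compound; after 16 hr at 37 °C/5% CO2, ONE-Glo was added and luciferase measured 30 min later.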
FLuc counter – qHTS profiling assay for firefly luciferase inhibitor/activator using purifed enzyme and Km concentrations of substrates (counterscreen for miR-21 project). Luciferin 4-monooxygenase (Photinus pyralis), P08659. purified FLuc, Km substrates, luminescence inhibition. Potency, µM (top dose mostly 57.5 µM), for inactives: top-dose activity change, negative = inhibition, usual class: inhibitors. 6.9% of 360,000 active. AID 588342, 2011;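 further: plate controls were vehicle for no effect and reference inhibitor for full effect; nearly all actives have a fitted effect of over 55% in size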
Target sequence (P08659 whole entry, looked up): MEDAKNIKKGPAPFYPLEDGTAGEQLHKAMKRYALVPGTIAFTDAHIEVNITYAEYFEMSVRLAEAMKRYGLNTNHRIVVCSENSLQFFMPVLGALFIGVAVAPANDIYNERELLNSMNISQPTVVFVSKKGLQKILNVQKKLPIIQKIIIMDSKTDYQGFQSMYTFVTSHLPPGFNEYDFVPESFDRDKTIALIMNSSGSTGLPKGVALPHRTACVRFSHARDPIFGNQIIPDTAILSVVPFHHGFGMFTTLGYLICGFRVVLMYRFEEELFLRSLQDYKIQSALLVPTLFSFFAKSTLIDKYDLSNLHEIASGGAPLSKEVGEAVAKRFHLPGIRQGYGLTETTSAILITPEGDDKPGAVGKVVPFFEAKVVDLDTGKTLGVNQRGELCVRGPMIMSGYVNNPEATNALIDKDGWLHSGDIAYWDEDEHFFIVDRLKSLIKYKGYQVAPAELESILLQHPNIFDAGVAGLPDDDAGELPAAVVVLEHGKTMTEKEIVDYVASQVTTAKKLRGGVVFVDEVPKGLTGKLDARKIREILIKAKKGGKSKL
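Purified P. pyralis luciferase, 10 nM final, with Km-level 10 uM D-luciferin and 10 uM ATP in 50 mM Tris acetate pH 7.5, 10 mM Mg acetate, 0.01% Tween-20, 0.05% BSA; 6-point qHTS titration about 60 µM downward; luminescence read.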
NPC1 prom act – qHTS Assay for NPC1 Promoter Activators. Huh7 NPC1 promoter luciferase reporter, 24 h. Potency, µM (doses to about 9.22 µM), without a hit: at the highest dose activation, most hits filed as activators. 2.4% of 320,000 active. AID 485313, 2010; further: % of control where 0% means no effect; nearly all actives have a fitted effect of over 60% in size
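Huh7 reporter cells (NPC1 promoter driving luciferase) are dosed with compound for 24 h at 37 °C, 5% CO2; luciferase detection reagent is then added and luminescence measured after 10 min at ambient temperature.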
Rab9 promoter act – qHTS Assay for Rab9 Promoter Activators. Huh7 Rab9 promoter-luciferase reporter, luminescence, 24 h. Potency, µM (doses to about 9.22 µM), for inactives: at the top dose activation, negative = inhibition, actives largely listed as activators. 2.8% of 320,000 active; further: % of control where 0% means no effect; nearly all actives have a fitted effect of over 60% in size
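Steps: seed 1500 Huh7 Rab9-luc cells per well, rest 2 h at 37 °C; add compound in DMSO; incubate 24 h; add luciferase reagent, 10 min ambient; read luminescence.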
ELG1 genotoxic – qHTS screen for small molecules that induce genotoxicity in human embryonic kidney (HEK293T) cells expressing luciferase-tagged ELG1; HEK293T ELG1-luciferase reporter, luminescence, 16 h; Potency, µM (series often up to 46 µM), for the others: at the highest dose activity change, positive = activation, hits mostly activators; 1.3% of 330,000 active; AID 504466, 2011; further: % of control where 0% means no effect; nearly all actives have a fitted effect of over 60% in size
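Luminescence read-out: rising ELG1-luciferase signal, reflecting elevated ELG1 protein under genetic stress, flags genotoxic compounds. Cells were treated for 16 hr at 37 °C before ONE-Glo detection.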
SMN2 splice enh – qHTS Assay for Enhancers of SMN2 Splice Variant Expression. 2.8% of 210,000 active. HEK293 SMN2-luciferase splicing reporter, luminescence, 30-36 h. AID 1458, 2008. Potency, µM (series often up to 46.1 µM), inactives show at the top dose activity change, positive = activation, usual class: activators; further: % of control where 0% means no effect; nearly all actives have a fitted effect of over 55% in size
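HEK293 cells carry an SMN2 minigene-luciferase reporter in which exon 7 inclusion puts luciferase in frame. Cells were seeded at 2000 cells/well, attached for 10-12 hours, then exposed to compounds for 30-36 hours at 37C before ONE-Glo luminescence.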
* hit, by the source's call; ? = inconclusive; . = not tested or not shown. Shown are actives, neighbours in structure and some others; about 9.3% of the full set was active somewhere. The call rests on the fitted dose curve; in most records, active means well fitted curve in the direction sought with a large enough effect; inconclusive means small, poorly fitted or top-dose-only effect, or another doubt; inactive means no such curve, though single readings can be large; an effect the other way counts as inactive or inconclusive. Potency means the concentration at half of the fitted maximal effect.

SMILES | ELG1 DNA repair | FLuc counter | NPC1 prom act | Rab9 promoter act | ELG1 genotoxic | SMN2 splice enh
O=C(c1ccc2c(c1)OCO2)N1CCc2ccccc2C1 | ? | 21µM* | ? | 24% | ? | ?
NC(=S)N/N=C/c1c[nH]c2ccc(OCc3ccccc3)cc12 | ? | 21µM* | -2% | 0% | -7% | .
CCn1cc(C(=O)N(C)Cc2ccc(OC(F)F)cc2)c(=O)c2ccc(C)nc21 | -2% | 1% | -24% | 0% | 0% | .
CS(=O)(=O)N1CCN(c2ccc(NC(=S)NC(=O)c3ccccc3[N+](=O)[O-])cc2)CC1 | 14% | 0% | -4% | -2% | 2% | .
CN(C(=O)COC(=O)c1sc2ccccc2c1Cl)C1CCCCC1 | 9% | ? | 0% | -4% | -1% | -7%
CC(=O)NC(Cc1ccccc1F)C(=O)NC1CCN(S(=O)(=O)c2ccccc2)CC1 (configuration not stated) | -2% | -2% | 4% | 1% | 3% | .
CCCCNc1c(-c2ccc(-c3ccc(C(C)=O)cc3)c(OC)c2)nc2cnccn12 | 9.2µM* | -14% | 0% | -7% | -30% | .
Cc1cc(C(=O)NC2Cc3ccccc3C2)c(C)o1 | ? | 21µM* | 2.5µM* | 3.2µM* | ? | .
O=C(Oc1ccccc1)N1CCC2(CCCN(c3ncccn3)C2)CC1 | . | . | . | . | . | -38%
Cc1cc(/C=N/NC(=O)c2ccncc2)c(C)n1-c1cccc(C(F)(F)F)c1 | 5% | -2% | -2% | -5% | 4% | .
O=C(CSc1nc(=O)n(CCCN2CCOCC2)c2c1CCCC2)Nc1ccc(Cl)cc1 | -29% | 5% | -3% | -3% | 3% | .
CN(Cc1ccccc1)S(=O)(=O)c1ccc(N2CCCC2=O)cc1 | -11% | -1% | -2% | 3% | -6% | .
COc1cccc(C(=O)NCCSc2c(-c3ccc(F)cc3)[nH]c3ccccc23)c1OC | . | 5% | . | . | . | 24%
COc1ccc(C(=O)CSc2n[nH]c(=O)n2Cc2ccco2)cc1 | 0% | -25% | 15% | 25% | 5% | .
CC(=O)NC1=NC(=O)/C(=C/c2cc(C)n(-c3cccc(C(=O)O)c3)c2C)S1 | -15% | 15µM* | -8% | -7% | 0% | .
O=C(c1ccc(CSc2ccc(Cl)cc2)cc1)N1CCCC1 | 0% | 19µM* | 24% | ? | 10% | 8%
O=S(=O)(NCc1cn2ccccc2n1)c1cccs1 | ? | ? | 19% | ? | 6% | .
COc1ccc(OC)c(/C=N/NC(=S)NCCc2ccccc2)c1 | ? | -17% | 1% | -2% | -3% | .
CC12CCC(C(=O)NCc3ccc(F)cc3)(OC1=O)C2(C)C (configuration not stated) | ? | -1% | -7% | -4% | 0% | -7%
Cc1ccc(-c2cn3cccnc3n2)cc1NC(=O)C(C)(C)Oc1ccc(Cl)cc1 | . | -14% | . | . | . | .
O=C(NC1CCCC1)c1n[nH]c2ccccc12 | ? | 24µM* | 3.2µM* | 2.8µM* | ? | .
N#C/C(=C\c1c[nH]c2ccccc12)C(=O)NC1CCCC1 | ? | 15µM* | 24% | 18% | 15% | .
CCOC(=O)c1[nH]c2ccc(F)cc2c1NC(=O)c1cc(OC)c(OC)c(OC)c1 | 7.3µM* | 1% | 0% | 8% | 1% | 22µM*
O=C(COc1ccccc1Cl)Nc1ccc2c(c1)OCCO2 | ? | 4.8µM* | 4µM* | 1.6µM* | 4.1µM* | .
Cc1cc(NC(=O)CSc2nnc(-c3ccc4c(c3)OCCO4)o2)no1 | ? | ? | ? | ? | ? | 7.1µM*
N#Cc1ccccc1COC(=O)CCC(=O)c1cccs1 | 11% | 12µM* | 1% | 3% | 4% | .
Cc1cc(C)c(NC(=O)CN(C)C(=O)CCC(=O)c2ccc(C)s2)c(C)c1 | -2% | 3% | -3% | 2% | 1% | .
Cc1ccc(C(C[N+](=O)[O-])Sc2ccc(N)cc2)cc1 (configuration not stated) | ? | ? | -1% | -7% | -25% | .

From PubChem BioAssay
